Laboratory results taken from the supplement of paper PMC11732987, “Enantioselective OTUD7B fragment discovery through chemoproteomics screening and high-throughput optimisation” (Communications Chemistry, 2025).

Columns and labels:
Assay in all cases: log2 ratio of Biotin-Ahx-Ub-VS probe labelling (fragment/DMSO); higher = less target engagement (more negative = stronger competition), active = hit call of the paper (q ≤ 0.05, log2 ratio ≤ -1)
Details in all cases: compound concentration: 200 uM; treatment time: 3 h
USP19 = molecular target: T1, USP19 (UniProt O94966)
T1 sequence (whole entry): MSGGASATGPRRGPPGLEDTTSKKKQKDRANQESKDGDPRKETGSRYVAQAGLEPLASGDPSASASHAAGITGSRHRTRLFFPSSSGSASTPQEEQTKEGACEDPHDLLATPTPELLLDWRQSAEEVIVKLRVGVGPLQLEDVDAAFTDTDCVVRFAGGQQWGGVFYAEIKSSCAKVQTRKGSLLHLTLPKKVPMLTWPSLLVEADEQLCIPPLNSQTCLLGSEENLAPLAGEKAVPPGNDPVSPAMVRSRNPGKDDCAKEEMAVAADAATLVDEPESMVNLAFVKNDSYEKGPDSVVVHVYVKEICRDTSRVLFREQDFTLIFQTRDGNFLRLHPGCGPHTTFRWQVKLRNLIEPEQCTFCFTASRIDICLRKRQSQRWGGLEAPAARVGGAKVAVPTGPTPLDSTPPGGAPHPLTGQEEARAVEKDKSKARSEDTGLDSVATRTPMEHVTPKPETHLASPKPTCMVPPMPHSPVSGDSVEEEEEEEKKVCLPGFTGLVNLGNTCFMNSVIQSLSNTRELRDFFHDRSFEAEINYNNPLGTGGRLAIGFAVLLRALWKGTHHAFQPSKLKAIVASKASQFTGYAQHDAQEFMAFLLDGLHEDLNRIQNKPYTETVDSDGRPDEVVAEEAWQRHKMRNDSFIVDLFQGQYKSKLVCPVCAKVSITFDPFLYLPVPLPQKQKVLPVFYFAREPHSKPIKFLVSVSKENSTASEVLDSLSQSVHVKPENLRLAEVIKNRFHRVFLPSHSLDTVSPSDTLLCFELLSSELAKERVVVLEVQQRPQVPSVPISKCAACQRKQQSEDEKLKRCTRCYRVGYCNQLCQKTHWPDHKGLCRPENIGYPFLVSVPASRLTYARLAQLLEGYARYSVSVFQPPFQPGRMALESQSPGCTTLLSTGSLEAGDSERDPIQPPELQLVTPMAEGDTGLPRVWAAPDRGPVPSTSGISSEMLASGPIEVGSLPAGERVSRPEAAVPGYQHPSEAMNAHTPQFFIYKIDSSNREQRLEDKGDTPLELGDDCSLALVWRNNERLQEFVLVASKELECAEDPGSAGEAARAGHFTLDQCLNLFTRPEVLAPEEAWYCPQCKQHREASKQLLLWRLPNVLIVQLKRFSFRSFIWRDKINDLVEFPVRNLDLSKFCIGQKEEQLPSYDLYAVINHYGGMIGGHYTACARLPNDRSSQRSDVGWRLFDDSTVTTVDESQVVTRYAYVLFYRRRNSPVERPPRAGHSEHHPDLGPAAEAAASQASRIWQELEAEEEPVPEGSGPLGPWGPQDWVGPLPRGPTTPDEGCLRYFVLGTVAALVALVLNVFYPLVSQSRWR
Summary of the method: (§1)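 Fragment (200 µM) or vehicle was incubated for 3 h with triplicate HEK293T lysate samples of 495 µg, which were then treated with Biotin-Ahx-Ub-VS at 0.5 µM final for 1 h. Labelled DUBs were enriched on NeutrAvidin, digested with LysC and trypsin, and analysed by diaPASEF LC-MS/MS. Values are average log2 fragment/vehicle ratios from an unpaired t-test on global-median-normalised Spectronaut label-free quantities, using proteins with ≥2 unique peptides.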

USP24 = USP24 (UniProt Q9UPU5)
Summary of the method: as §1

USP25 = molecular target: T2, USP25 (UniProt Q9UHP3)
T2 sequence (whole entry): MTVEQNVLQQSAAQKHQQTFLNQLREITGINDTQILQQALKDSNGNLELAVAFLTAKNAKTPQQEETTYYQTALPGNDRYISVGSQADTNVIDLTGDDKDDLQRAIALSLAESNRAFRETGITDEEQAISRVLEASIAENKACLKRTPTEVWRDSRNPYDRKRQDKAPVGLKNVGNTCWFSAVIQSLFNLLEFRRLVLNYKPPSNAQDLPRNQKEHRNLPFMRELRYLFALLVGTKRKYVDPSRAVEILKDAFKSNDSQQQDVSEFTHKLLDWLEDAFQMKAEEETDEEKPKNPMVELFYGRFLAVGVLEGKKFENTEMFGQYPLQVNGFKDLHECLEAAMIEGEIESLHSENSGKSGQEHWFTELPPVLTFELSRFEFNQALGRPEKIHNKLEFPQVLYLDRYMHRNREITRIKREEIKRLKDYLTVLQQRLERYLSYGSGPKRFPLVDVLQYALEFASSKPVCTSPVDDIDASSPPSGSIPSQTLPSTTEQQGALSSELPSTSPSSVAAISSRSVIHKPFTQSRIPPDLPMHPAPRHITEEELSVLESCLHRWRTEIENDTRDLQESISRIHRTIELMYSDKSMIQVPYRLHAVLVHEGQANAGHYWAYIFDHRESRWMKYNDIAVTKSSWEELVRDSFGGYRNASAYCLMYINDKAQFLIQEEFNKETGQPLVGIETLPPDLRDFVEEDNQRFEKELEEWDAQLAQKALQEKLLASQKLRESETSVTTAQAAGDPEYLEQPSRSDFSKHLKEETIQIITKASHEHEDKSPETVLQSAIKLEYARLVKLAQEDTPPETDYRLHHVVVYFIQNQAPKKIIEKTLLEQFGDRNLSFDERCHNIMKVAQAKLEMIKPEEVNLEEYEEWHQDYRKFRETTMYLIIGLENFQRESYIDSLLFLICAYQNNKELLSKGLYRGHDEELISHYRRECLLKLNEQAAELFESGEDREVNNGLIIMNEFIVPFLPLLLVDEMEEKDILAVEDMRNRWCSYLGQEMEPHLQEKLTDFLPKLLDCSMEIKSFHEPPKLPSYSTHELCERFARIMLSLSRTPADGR
Summary of the method: as §1

USP28 = molecular target: T3, USP28 (UniProt Q96RU2)
T3 sequence (whole entry): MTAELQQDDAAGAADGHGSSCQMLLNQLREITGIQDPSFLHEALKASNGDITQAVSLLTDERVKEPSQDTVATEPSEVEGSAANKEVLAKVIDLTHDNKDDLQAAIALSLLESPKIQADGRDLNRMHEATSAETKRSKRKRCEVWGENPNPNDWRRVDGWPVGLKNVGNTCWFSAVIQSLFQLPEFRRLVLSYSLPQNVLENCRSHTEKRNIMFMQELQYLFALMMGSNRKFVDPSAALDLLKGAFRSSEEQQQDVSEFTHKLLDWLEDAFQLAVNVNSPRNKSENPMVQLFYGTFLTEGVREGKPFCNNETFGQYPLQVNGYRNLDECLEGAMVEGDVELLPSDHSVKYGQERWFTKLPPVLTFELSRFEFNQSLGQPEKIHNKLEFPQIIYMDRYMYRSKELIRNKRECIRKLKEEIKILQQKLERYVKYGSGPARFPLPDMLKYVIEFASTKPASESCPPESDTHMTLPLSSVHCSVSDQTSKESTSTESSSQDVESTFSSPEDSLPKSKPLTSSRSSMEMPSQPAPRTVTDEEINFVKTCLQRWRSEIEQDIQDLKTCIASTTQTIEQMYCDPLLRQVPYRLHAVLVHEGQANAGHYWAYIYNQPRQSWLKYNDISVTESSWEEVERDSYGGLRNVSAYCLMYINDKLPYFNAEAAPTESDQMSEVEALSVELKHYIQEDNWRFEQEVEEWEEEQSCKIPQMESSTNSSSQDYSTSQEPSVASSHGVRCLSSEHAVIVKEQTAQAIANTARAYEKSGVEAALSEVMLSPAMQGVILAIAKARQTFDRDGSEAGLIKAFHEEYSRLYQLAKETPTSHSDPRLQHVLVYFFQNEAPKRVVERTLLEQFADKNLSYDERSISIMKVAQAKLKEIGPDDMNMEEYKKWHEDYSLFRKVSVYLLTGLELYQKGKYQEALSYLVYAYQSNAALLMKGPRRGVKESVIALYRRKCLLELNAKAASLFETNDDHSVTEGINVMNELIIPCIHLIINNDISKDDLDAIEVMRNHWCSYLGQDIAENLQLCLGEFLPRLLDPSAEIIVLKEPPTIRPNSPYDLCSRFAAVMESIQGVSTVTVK
Summary of the method: as §1

Measured: log2 ratio of Biotin-Ahx-Ub-VS probe labelling

Sequence of USP24 (Q9UPU5 whole entry): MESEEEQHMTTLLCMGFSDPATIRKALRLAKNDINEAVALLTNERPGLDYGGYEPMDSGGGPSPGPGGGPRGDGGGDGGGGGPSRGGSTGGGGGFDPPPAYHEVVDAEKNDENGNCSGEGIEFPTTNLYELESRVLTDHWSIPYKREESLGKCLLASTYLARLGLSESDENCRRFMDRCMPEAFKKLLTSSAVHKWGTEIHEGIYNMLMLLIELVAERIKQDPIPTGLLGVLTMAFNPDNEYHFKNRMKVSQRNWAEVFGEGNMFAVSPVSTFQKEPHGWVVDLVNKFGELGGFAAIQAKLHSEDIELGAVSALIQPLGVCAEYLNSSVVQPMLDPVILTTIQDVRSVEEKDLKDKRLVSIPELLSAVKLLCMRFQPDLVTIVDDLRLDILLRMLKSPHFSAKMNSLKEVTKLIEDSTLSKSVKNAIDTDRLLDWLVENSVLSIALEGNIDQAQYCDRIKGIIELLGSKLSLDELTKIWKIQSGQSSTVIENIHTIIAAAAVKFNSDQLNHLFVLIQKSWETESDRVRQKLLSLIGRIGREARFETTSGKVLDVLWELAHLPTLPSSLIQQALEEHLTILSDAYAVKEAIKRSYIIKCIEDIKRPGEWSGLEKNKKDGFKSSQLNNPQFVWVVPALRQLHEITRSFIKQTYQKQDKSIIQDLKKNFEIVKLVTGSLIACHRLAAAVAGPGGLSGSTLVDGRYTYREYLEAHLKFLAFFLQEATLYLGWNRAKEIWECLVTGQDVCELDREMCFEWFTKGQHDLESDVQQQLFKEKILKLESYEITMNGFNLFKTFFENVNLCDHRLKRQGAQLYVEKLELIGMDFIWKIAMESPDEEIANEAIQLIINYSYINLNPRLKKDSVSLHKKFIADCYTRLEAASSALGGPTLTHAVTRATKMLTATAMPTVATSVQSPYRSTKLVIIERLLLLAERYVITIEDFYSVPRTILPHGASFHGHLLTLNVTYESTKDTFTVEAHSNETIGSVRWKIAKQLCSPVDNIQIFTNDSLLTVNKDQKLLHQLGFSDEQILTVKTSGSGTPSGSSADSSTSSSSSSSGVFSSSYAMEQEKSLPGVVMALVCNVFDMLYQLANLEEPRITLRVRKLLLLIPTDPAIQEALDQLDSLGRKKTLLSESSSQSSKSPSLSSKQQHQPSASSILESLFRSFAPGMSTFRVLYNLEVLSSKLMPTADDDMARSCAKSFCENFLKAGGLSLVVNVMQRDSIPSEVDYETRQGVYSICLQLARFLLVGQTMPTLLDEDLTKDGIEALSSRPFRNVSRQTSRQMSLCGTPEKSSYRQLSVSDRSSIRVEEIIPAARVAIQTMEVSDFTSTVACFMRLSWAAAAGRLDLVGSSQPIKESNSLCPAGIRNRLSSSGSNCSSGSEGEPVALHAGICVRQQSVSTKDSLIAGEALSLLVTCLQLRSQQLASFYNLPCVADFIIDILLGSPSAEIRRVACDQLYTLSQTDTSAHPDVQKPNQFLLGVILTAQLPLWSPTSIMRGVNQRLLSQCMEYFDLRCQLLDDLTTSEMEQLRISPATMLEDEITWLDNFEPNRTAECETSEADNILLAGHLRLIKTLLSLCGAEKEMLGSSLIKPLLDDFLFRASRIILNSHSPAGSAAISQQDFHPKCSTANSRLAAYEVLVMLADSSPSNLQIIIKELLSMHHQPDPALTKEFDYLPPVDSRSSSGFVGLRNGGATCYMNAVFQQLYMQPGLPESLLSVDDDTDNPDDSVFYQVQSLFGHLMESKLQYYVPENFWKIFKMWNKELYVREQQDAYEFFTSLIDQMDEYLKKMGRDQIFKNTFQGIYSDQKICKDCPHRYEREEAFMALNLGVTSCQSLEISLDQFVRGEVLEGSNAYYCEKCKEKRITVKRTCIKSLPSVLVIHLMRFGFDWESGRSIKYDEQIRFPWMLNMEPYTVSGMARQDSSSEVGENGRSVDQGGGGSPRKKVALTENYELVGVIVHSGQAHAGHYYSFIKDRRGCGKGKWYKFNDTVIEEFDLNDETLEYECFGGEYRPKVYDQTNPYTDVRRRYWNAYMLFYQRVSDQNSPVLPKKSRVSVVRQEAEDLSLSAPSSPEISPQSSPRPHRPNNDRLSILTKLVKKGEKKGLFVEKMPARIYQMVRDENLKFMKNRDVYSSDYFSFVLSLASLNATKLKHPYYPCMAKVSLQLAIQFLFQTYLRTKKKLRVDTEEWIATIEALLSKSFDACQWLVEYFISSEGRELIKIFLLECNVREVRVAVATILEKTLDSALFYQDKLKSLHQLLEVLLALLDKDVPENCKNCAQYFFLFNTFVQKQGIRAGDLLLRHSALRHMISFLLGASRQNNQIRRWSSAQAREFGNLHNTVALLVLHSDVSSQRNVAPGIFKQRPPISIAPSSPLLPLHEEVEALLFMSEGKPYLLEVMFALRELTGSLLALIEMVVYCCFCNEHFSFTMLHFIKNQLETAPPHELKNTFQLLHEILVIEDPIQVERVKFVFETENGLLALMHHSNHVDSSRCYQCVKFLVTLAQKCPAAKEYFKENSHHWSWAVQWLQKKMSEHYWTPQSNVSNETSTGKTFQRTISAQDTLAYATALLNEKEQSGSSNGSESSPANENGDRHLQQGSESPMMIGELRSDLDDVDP

CN1c2ccccc2C(NC(=O)CCl)CS1(=O)=O (centres undefined)
inactive: USP19 -0.159 | USP24 -0.201 | USP25 -0.52 | USP28 -0.788
